The campaign covered roughly 62,000 compounds. About 100 (0.2%) were called active. Rule as the data show it: active = inhibition above about 20%; inactive = the rest. The entries come from a sample that favours actives as a whole.
molecular target: DNA-directed RNA polymerase subunit beta (Escherichia coli (strain K12)) (UniProt P0A8V2); assay: E. coli RNAP inhibitors, biochemical (AID 559); conditions: fluorescence transcription assay, hits give high values,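 tested at 10 µM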;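 also: 0% = enzyme without compound and 100% = no enzyme blank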
Sequence (P0A8V2 whole entry, looked up): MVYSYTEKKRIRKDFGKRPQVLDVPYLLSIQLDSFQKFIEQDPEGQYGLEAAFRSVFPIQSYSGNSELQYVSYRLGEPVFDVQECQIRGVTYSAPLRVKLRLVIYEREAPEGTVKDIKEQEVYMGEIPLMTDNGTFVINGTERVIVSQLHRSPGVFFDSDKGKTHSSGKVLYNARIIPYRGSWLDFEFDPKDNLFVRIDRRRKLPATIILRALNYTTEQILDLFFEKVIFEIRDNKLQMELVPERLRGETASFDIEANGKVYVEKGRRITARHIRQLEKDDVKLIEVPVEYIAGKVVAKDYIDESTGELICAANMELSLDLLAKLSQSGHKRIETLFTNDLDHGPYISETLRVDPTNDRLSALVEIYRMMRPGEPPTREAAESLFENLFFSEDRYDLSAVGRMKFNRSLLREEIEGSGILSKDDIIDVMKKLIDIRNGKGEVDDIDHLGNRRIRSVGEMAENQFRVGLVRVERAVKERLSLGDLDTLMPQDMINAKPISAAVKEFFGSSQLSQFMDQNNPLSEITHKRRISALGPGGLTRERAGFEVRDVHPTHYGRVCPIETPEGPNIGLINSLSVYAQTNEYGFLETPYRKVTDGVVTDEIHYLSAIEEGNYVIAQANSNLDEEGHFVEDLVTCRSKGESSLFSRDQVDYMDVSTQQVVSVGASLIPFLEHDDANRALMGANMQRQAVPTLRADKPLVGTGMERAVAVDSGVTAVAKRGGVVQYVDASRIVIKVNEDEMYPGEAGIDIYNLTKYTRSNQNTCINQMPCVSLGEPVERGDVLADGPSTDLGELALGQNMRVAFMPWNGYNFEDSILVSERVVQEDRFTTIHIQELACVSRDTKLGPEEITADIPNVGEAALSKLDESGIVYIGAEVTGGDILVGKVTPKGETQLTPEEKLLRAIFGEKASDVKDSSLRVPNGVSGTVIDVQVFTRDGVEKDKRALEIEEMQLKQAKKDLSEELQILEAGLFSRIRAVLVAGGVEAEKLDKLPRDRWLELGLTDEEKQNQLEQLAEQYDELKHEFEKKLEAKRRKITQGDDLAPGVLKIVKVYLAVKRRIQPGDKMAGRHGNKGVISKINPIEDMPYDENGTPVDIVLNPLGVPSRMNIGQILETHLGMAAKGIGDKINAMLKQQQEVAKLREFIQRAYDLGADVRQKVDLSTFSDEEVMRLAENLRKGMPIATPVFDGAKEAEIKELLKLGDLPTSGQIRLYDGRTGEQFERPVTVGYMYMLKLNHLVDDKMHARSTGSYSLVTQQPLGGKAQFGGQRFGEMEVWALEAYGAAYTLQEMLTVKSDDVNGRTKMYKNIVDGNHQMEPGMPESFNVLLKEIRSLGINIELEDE

Row | SMILES | inhibition
1 | Cc1nc(NC(CC(C)C)C(=O)O)c2nc(C)oc2n1 (stereo unspecified) | -1.28% (inactive)
2 | CCNc1nc(N)nc(Oc2ccc(OCC)nn2)n1 | 16.5% (inactive)
3 | CCCCOC(=O)NCN1C(=O)C2C3C=CC(C3)C2C1=O (stereo unspecified) | 0.68% (inactive)
4 | Cn1c(SCC(=O)Nc2cccc(O)c2)nnc1-c1ccc(S(=O)(=O)N2CCOCC2)cc1 | 0.17% (inactive)
5 | Cn1c(=O)n(C)c2cc(S(=O)(=O)N3CCCc4ccccc43)ccc21 | 0.45% (inactive)
6 | O=S(=O)(c1ccc(OCC(O)CN2CCN(c3ccccc3Cl)CC2)cc1)N1CCOCC1 (stereo unspecified) | 1.46% (inactive)
7 | O=C(CCCOc1ccccc1)Nc1cccc(C(=O)O)c1 | 5.97% (inactive)
8 | CCCn1c(SCC(=O)Nc2c(C)cccc2C)nnc1C(C)C | -6.26% (inactive)
9 | COc1cccc2sc(Nc3nc(C)c(C(C)=O)s3)nc12 | -0.4% (inactive)
10 | O=C(Nc1ccon1)c1sc2ccccc2c1Cl | -7.58% (inactive)
11 | O=C(CSc1n[nH]c(-c2cccnc2)n1)Nc1ccnc2ccccc12 | 11.1% (inactive)
12 | COC(=O)CCSc1nccn1Cc1ccccc1 | 2.17% (inactive)
13 | CCN1C(=O)/C(=C2/Sc3ccccc3N2CCCS(=O)(=O)O)SC1=S | 14% (inactive)
14 | O=C(Cn1nc(C(F)(F)F)c2c1CCC2)NCc1ccc(F)cc1 | -0.7% (inactive)
15 | NC(=O)C1CCN(C(=O)c2ccc(C(F)(F)F)cc2)CC1 | 2.29% (inactive)
16 | CCCN1C(=O)C(NC(C)=O)c2cc(OC)ccc21 (stereo unspecified) | 8.13% (inactive)
17 | Cc1cc2c(=O)n(C)c(SCC(=O)c3cc4ccccc4o3)nc2s1 | 20.9% (active)
18 | CN1C(=O)c2ccc(NC(=O)c3c(F)c(F)c(F)c(F)c3F)cc2C1=O | 11.6% (inactive)
19 | COc1ccc(Cl)cc1S(=O)(=O)Nc1cccc(C(=O)O)c1 | 4.26% (inactive)
20 | CCOCC(=O)Nc1cc(OC)c(Cl)cc1OC | 5.42% (inactive)
21 | COc1ccc(OCC(=O)OCC(=O)Nc2ccc(S(=O)(=O)N3CCCCC3)cc2)cc1 | 6.57% (inactive)
22 | CC(C(=O)N1CCOCC1)N1c2cccc3cccc(c23)S1(=O)=O (stereo unspecified) | 8.72% (inactive)
23 | CN1CCc2c(sc3c2c(NCc2ccco2)nc2nnnn23)C1 | -5.9% (inactive)
24 | CC(C)Cc1cc(C(=O)NCCc2ccccc2)no1 | -0.72% (inactive)

Row | SMILES | inhibition
25 | O=C(CCCN1C(=O)CCC1=O)Nc1ccc(Cl)c(C(F)(F)F)c1 | -1.3% (inactive)
26 | O=C(CCS(=O)(=O)Cc1ccccc1F)NCCCN1CCCCC1 | 2.74% (inactive)
27 | CC(=O)Oc1cccc(N2C(=O)C3CC=C(Cl)CC3C2=O)c1 (stereo unspecified) | 9.02% (inactive)
28 | CCOC(=O)c1ccc(-c2ccc(C(=O)Nc3cccnc3)o2)cc1 | 14.4% (inactive)
29 | O=C(COC(=O)c1ccccc1C(=O)c1ccccc1)c1ccco1 | 4.61% (inactive)
30 | CCOc1ccc(C(C)C)cc1S(=O)(=O)n1nc(C)cc1C | 5.62% (inactive)
31 | CCC12CN3CC(CC)(CN(C1)C31C(=O)N(C)c3ccc(C)cc31)C2=O (stereo unspecified) | 9.74% (inactive)
32 | O=C(Nc1cc(N2CCOCC2)ncn1)NC1(C(F)(F)F)Oc2ccc(Cl)cc2O1 (stereo unspecified) | 35.4% (active)
33 | CCOc1ccc(NC(=O)CCC(=O)n2nc(C)cc2C)cc1 | 7.47% (inactive)
34 | CCOC(=O)c1c(CN2CCOCC2)n(-c2ccccc2)c2ccc(O)cc12 | 9.89% (inactive)
35 | COCc1cc(C)nc(SCC(=O)Nc2cccc(C)c2)c1C#N | 10.2% (inactive)
36 | CCn1c(CSc2ncccn2)nnc1SCC(=O)N1c2ccccc2CC1C (stereo unspecified) | 4.54% (inactive)
37 | COCCOC(=O)C1=C(C)NC(=O)NC1c1ccc(Cl)cc1 (stereo unspecified) | 7.31% (inactive)
38 | CCOC(=O)c1ccc(NC(=O)CSc2ncccn2)cc1 | 18.1% (inactive)
39 | O=C(Nc1nc2cc3c(cc2s1)OCCO3)c1cccc(S(=O)(=O)N2CCOCC2)c1 | -1.12% (inactive)
40 | CC1(c2ccccc2Cl)NC(=O)N(CC(=O)NC(=O)NCc2ccco2)C1=O (stereo unspecified) | 3.56% (inactive)
41 | O=C1CCC(Cc2ccccc2)N1 (stereo unspecified) | 6.1% (inactive)
42 | COCCNC(=O)CN1C(=O)CSc2ncccc21 | 2.28% (inactive)
43 | Cn1c(=O)c2c(nc(N3CCCCCC3)n2CC(=O)c2ccc(Br)cc2)n(C)c1=O | 6.56% (inactive)
44 | O=C(c1cccs1)N(C(=O)c1cccs1)c1ccccn1 | 4.36% (inactive)
45 | Cc1ccccc1C(=O)Nc1cccc(-c2nnc(SCC(=O)O)n2C)c1 | 12.2% (inactive)
46 | O=C(Nc1ccccc1F)c1cc(S(=O)(=O)N2CCCCC2)cs1 | -4.61% (inactive)
47 | c1cnn(-c2cc(N3CCOCC3)ncn2)c1 | -13.1% (inactive)
48 | Cc1cccc(C2c3c(n(C)c(=O)n(C)c3=O)N=C3c4ccccc4C(=O)C32)c1 (stereo unspecified) | 8.94% (inactive)

Row | SMILES | inhibition
49 | CCOC(=O)C1CCCN(C(=O)c2sc3nc(C)nc(N4CCOCC4)c3c2C)C1 (stereo unspecified) | 6.92% (inactive)
50 | COC(=O)c1ccc(NC(=O)CSc2nnc(CNc3ccc(OC)cc3)n2C)cc1 | 1.56% (inactive)
51 | CC(=O)Nc1cccc2c1[n+]([O-])c(C)c(C)[n+]2[O-] | -3.37% (inactive)
52 | Cc1ccc(C)c2[nH]c(=O)c(CCNC(=O)CC(C)C)cc12 | 6.91% (inactive)
53 | Cc1cc(C)c(C(=O)CN2C(=O)CCC2=O)cc1C | 1.27% (inactive)
54 | C=CCOc1ccc(C2/C(=C(\O)c3c(C)[nH]c(C(=O)OC)c3C)C(=O)C(=O)N2CCN(C)C)cc1 (stereo unspecified) | -5.38% (inactive)
55 | O=C1CC(c2ccccc2)C(=O)N1c1cccc(O)c1 (stereo unspecified) | 4.1% (inactive)
56 | CCOc1ccc(NS(=O)(=O)c2ccc(OCC(=O)NCCCOC)cc2)cc1 | 0.48% (inactive)
57 | COc1ccccc1C(=O)N1CCNC(=O)C1CC(=O)Nc1ccc(Cl)cc1 (stereo unspecified) | 7.25% (inactive)
58 | CCc1c(C)sc(NC(=O)c2ccc(Br)o2)c1C(=O)OC | 3.85% (inactive)
59 | CCc1cccc2c3c([nH]c12)C(CC)(CC(=O)O)OCC3 (stereo unspecified) | 8.22% (inactive)
60 | O=C(CNS(=O)(=O)c1cccc(C(F)(F)F)c1)Nc1ccccc1F | 12.6% (inactive)
61 | c1ccc(-n2ncc3c(N4CCCC4)ncnc32)cc1 | 10.9% (inactive)
62 | CCOc1ccc(Cn2c(SCCCCC#N)nc3c2c(=O)n(C)c(=O)n3C)cc1OCC | 1.66% (inactive)
63 | CCCCOc1ccc(NC(=O)CSCC(=O)OCC)cc1 | 20.6% (active)
64 | CCS(=O)(=O)n1nc(-c2ccc(OC)cc2)nc1SC | 5.44% (inactive)
65 | CC(C)NS(=O)(=O)c1ccc(NC(=O)c2cccnc2)cc1 | 4.79% (inactive)
66 | Cc1nn(C)c(C)c1S(=O)(=O)N1CCc2ccccc21 | 27.2% (active)
67 | C=CCOC(=O)C1=C(C)OC(N)=C(C#N)C1c1ccc(F)cc1 (stereo unspecified) | 0.25% (inactive)
68 | CC1=C(C)CC2C(=O)N(c3cccc4ccccc34)C(=O)C2C1 (stereo unspecified) | 5.39% (inactive)
69 | Cc1nnc(SCC(=O)N2CCc3ccccc32)n1-c1ccccc1 | 5.59% (inactive)
70 | CSc1nc2ccc(S(=O)(=O)N3CCc4ccccc43)cc2s1 | 0.59% (inactive)
71 | COCCCN(C(=O)Cn1ncc2c(=O)oc3ccc(C)cc3c21)C(C)c1ccncc1 (stereo unspecified) | 5.04% (inactive)
72 | COc1ccccc1-c1c(C)nn2c(C)c(C(C)=O)cnc12 | 1.22% (inactive)

Row | SMILES | inhibition
73 | Cn1c(=O)[nH]c(=O)c2c1nc(N1CCN(CCO)CC1)n2CCSc1nc2ccccc2s1 | 7.67% (inactive)
74 | Cc1cc(Nc2ccc(Br)cc2F)n2ncnc2n1 | -2.75% (inactive)
75 | CC(C)c1nc(-c2ccccn2)no1 | 4.3% (inactive)
76 | CCC1CCCCN1CCNC(=O)c1[nH]c(C)c(C(C)=O)c1C (stereo unspecified) | 3.39% (inactive)
77 | O=S(=O)(O)c1nc2ccccc2n1Cc1ccc(Cl)cc1Cl | 4.09% (inactive)
78 | Cc1nc2c(-c3ccccc3)c(C)[nH]n2c(=O)c1Cl | 0.3% (inactive)
79 | C=CCNc1nnc(SCC(=O)N2CCCCC2)c2ccccc12 | 5.18% (inactive)
80 | CN(CC(=O)NC1CCCCC1)S(=O)(=O)c1cccc2cccnc12 | 1.4% (inactive)
81 | Cc1ccc(CC2CC(=O)N(c3ccc4c(c3)OCCO4)C2=O)cc1 (stereo unspecified) | 7.6% (inactive)
82 | COc1ccc(OC)c(NC(=O)CC(Cc2ccccc2OC)C(=O)O)c1 (stereo unspecified) | 4.42% (inactive)
83 | Cc1ccc(C(=O)CSc2nc3ccccc3c(=O)n2N)o1 | 4.54% (inactive)
84 | CCOC(=O)CC1C(=O)NCCN1C(=O)COc1ccc(Br)cc1C (stereo unspecified) | 4.26% (inactive)
85 | C=CCNC(=O)C1CC=CCC1C(=O)O (stereo unspecified) | -0.09% (inactive)
86 | COc1ccc(OC)c(C2N(c3ccccn3)C(=O)C3CCCN32)c1 (stereo unspecified) | 5.57% (inactive)
87 | CC(C)(C)NC(=O)NC(=O)COC(=O)Cn1c(C(F)(F)F)nc2ccccc21 | -0.99% (inactive)
88 | Cc1ccc(NC(=O)c2cc(-c3ccc(C)o3)nc3ccccc23)nc1 | 2.57% (inactive)
89 | Cc1ccc(NC(=O)NCC(c2cccnc2)N2CCOCC2)cc1 (stereo unspecified) | 6.82% (inactive)
90 | Cc1nnc(NC(=O)CSc2nccn2-c2cccc(C)c2C)s1 | 8.46% (inactive)
91 | COC(=O)[C@H](Cc1ccccc1)NC(=O)Nc1ccc(S(N)(=O)=O)cc1 | 10.2% (inactive)
92 | CCC(=O)Nc1cccc(NC(=O)CSc2nnnn2C2CCCC2)c1 | 9.82% (inactive)
93 | Clc1ccc(C2CC(c3cccs3)n3ncnc3N2)cc1Cl (stereo unspecified) | 3.31% (inactive)
94 | COc1ccc(-n2nnc3c(=O)n(CC(=O)OCc4ccccc4)cnc32)cc1 | 1.78% (inactive)
95 | O=C(NCc1cccs1)C1CCN(S(=O)(=O)c2ccc3c(c2)OCCO3)CC1 | 7.85% (inactive)
96 | COc1ccc(CC(=O)c2ccc(O)cc2O)cc1OC | -2.96% (inactive)

— PubChem BioAssay AID559 (PCMD, 2006)
